# Test results: PubChem BioAssay (NCI)
# Where “and” joins values, the source holds several entries; their conditions need not be identical. Equal values may be shown once. About 83,000 compounds went through this panel and 20% of them were active in at least one assay; those are over-represented in the sample as a whole.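 How to read the values: 0–100, growth inhibition (40 = 60% inhibited); 0, no net growth; -100 to 0, cell death (-40 = 40% of starting cells died; -100 = all dead).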 Unmarked numbers belong to inactive results. Calls of active or inactive are those of the source.
# System: CAKI-1 renal
# Test: NCI-60 one-dose screen, 48 h (100 = growth as untreated, 0 = no growth, -100 = all killed)
# Details: 10 µM
# Description: Growth inhibition of the CAKI-1 human tumor cell line is measured as a screen for anti-cancer activity. Cells are grown in 96 well plates and exposed to the test compound for 48 hours. Compounds are tested at a single concentration, which is 10^-5 M for most compounds. The reported endpoint is percent growth (GI% or GIPRCNT), where numbers from 0 - 100% represent growth inhibition, and numbers from -100% - 0 represent cell death. For example, a value of 40 represents 60% growth inhibition. A value of 0 means no net growth occurred over the course of the experiment. A value of -40 indicates 40% of cells at the beginning of the experiment died by the end of the experiment. A value of -100 means all cells are dead at the end of the experiment.
# NCI-60 Human Tumor Cell Lines Screen was performed using the standard one-dose NCI protocol, which is described in more detail at https://dtp.cancer.gov/discovery_development/nci-60/default.htm.
# Compounds with GIPRCNT values below 10 were considered active. Activity score was based on GIPRCNT using the following formula: […]
# Score is 0 for GIPRCNT values of 100 or above, 50 for GIPRCNT values of 0, and 100 for GIPRCNT values of -100.
row,Structure (SMILES),growth
1,O=C(Nc1cccc(Br)c1)Oc1cccc2cccnc12,94.4%
2,O=C(Nc1c(Cl)cccc1Cl)Oc1cccc2cccnc12,-9.81% (active)

# Same assay, conditions: 10 µM unless noted
row,Structure (SMILES),growth
1,N#CSCc1ccc(Cl)c(CSC#N)c1,22.5%
2,O=Nc1ccccc1N=O,81.1%
3,COc1ccc(N=N/N=c2\sc3cc(OC)ccc3n2C)cc1,96.8%
4,Cc1cc(C(C)(CC(C)C)c2ccc(O)c(C)c2)ccc1O,73.3%
5,Oc1ccc(/C=N/NC(=S)Nc2ccccc2)nc1,7.96% (active)
6,CN(Cc1cnc2nc(N)nc(N)c2n1)c1ccc(C(=O)NC(CCC(=O)O)C(=O)O)cc1 (stereo not given),22.2%
7,Cc1ccc2c(ccc3c[n+]4c5ccccc5ccc4n32)c1,67.8%
8,O=C1c2cccnc2-c2nccc3c2c1nc1cc(Br)ccc13,-49.6% (active) and -90.7% (active)
9,CCCCCCC(C)c1ccccc1O (stereo not given) (tested in a mixture with another compound),90.1%
10,Oc1c(Cl)c2ccccc2c2ccccc12,111%
11,CCOc1ccc(-c2nc3ccc(-c4nc5ccc(N6CCN(C)CC6)cc5[nH]4)cc3[nH]2)cc1,-43.8% (active)
12,CN(C)c1ccc(C(=C2C=CC(=[N+](C)C)C=C2)c2ccc(N(C)C)cc2)cc1 (tested in a mixture with another compound),-43.7% (active)
13,CCOC(=O)/C=C/c1ccc([N+](=O)[O-])o1,9% (active)
14,CC1OC(OC2C(OC3CCC4(C)C(CCC5(C)C4CC=C4C6CC(C)(C)CCC6(CO)C(O)CC45C)C3(C)C)OC(C(=O)O)C(OC3OC(COC4OC(CO)C(O)C(O)C4O)C(O)C(O)C3O)C2O)C(O)C(O)C1O (stereo not given),-95.3% (active)
15,CCC(c1cccc(O)c1)C(CC)c1cccc(O)c1 (stereo not given),66.4%
16,Nc1nc(N)c2c(ccc3c2ccn3Cc2cccc([N+](=O)[O-])c2)n1,-96.1% (active)
17,O[C@H]1[C@H]2c3cc4c(cc3CN3CCC(=C[C@@H]1O)[C@H]23)OCO4,28.1%
18,NC(=S)N/N=C/c1ccc(Cl)s1,98.1%

row,Structure (SMILES),growth
1,CN(C)c1ccc(N=Nc2cccc3ccccc23)cc1,90.2%
2,O=C1c2ccccc2C(=O)c2sc(Nc3ccc(Cl)cc3)nc21,75%
3,CC(=O)Nc1cccc2cc(O)ccc12,129% and 93.5%
4,NC(=S)N/N=C\c1nccc2c(C(F)(F)C(F)(F)C(F)(F)F)cccc12,-5.07% (active)
5,COc1cc(NS(C)(=O)=O)ccc1Nc1c2ccccc2nc2ccccc12,16.3% [2.5 µM]
6,Nc1ncnc2c1ncn2C1OC(CO)C(O)C1O (stereo not given),103% and 109% and 94.5%
7,CCCCCCCCCCCCCCNCc1ccccc1,82.2%
8,O=C1C=CC(=O)N1C1c2ccccc2-c2ccccc21,55.7%
9,CC1SC(=S)N(c2ccc(Cl)cc2)C1=O (stereo not given),109% and 82.2%
10,CCCCCC(CCCCC)C(=O)O,119%
11,Oc1c(Br)c(Br)c(O)c(Br)c1Br,92.5%
12,Cc1cc2nc(CS)[nH]c2cc1C,43.9%
13,COC(=O)[C@@]12OC[C@]34[C@H]([C@@H](O)[C@@H]1O)[C@@]1(C)[C@H](O)C(=O)C=C(C)[C@@H]1C[C@H]3OC(=O)C(OC(C)=O)[C@@H]24 (stereo not given in full),-35.9% (active)
14,COc1ccc2nc3cc(Cl)ccc3c(NCCNc3c4ccc(Cl)cc4nc4ccc(OC)cc34)c2c1,-79.8% (active)
15,O=C(Nc1cccc(Br)c1)Oc1ccc(Cl)c2cccnc12,47% [100 µM]
16,Oc1c(Br)cc(Cl)cc1C(c1cc(Cl)cc(Br)c1O)C(Cl)(Cl)Cl,1.81% (active)
17,CCC(CC)COC(=O)c1ccc(O)c(O)c1,40.6%
18,C1=C(c2ccccc2)C(c2ccc(OCCN3CCCCC3)cc2)Oc2ccccc21 (stereo not given),30%

# Same assay, conditions: 100 µM
row,Structure (SMILES),growth
1,O=C(Nc1cccc(Br)c1)Oc1cccc2cccnc12,67.9%
2,O=C(Nc1c(Cl)cccc1Cl)Oc1cccc2cccnc12,16.8%
